# Shown is part of a subset that was picked to be rich in hits.
# CBX7 AlphaScr = blocks human CBX7 binding to H3K27me3 peptide | O95931 | 66,000 compounds, 1.1% hits | AID 1224903 | AlphaScreen His6-CBX7 / biotin-H3K27me3 peptide binding; hits give low values | normalised signal (fraction of DMSO) (no concentration beside the values); in the data active means normalised signal below about 0.5
# Target sequence (O95931 whole entry, looked up): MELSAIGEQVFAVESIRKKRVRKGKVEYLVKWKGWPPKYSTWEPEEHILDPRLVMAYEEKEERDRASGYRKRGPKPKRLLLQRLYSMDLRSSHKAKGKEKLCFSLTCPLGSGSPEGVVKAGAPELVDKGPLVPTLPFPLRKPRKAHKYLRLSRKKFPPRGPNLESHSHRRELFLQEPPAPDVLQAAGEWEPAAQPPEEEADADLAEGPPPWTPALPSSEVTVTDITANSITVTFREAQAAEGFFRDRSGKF
# Starred values were filed as active, the others as inactive.
SMILES,CBX7 AlphaScr
CC1NC(=O)NC1CCCCCC(=O)OCC(=O)c1ccccc1 (stereo not given),0.16*
O=C1Nc2cc(Cl)ccc2Oc2cc([N+](=O)[O-])cc(Oc3ccccc3)c21,0.64
Cc1ccc(-n2cc(-c3ccc4c(c3)OCO4)nc2SCC(=O)Nc2cccc(Cl)c2)cc1,0.93
CCN(c1ccccc1)S(=O)(=O)c1ccc(C(=O)Nc2nnc(C3CC3)o2)cc1,0.066*
COc1ccc(CNC(=O)CC2Oc3ccccc3NC2=O)cc1 (stereo not given),1
c1ccc(-c2nc3cnccn3c2NC2CCCCC2)cc1,1.3
CC(C)(c1ccccc1)c1ccc(OCC(=O)NCCc2nc3ccccc3[nH]2)cc1,0.97
O=C(CCc1cn(Cc2ccccc2)c2ccccc12)NCCc1ccc(Cl)cc1,0.94
CCN(Cc1ccccc1)S(=O)(=O)c1ccc(C(=O)Nc2nnc(COC)o2)cc1,0.88
COc1ccc(N2CCN(c3oc(COc4ccccc4C)nc3C#N)CC2)cc1,0.52
COc1ccc(CNc2ccc3c(c2)nc(C)n3Cc2ccccc2)cc1,0.35*
O=c1cc(Cc2nnc(SCc3cccc(F)c3)n2-c2ccccc2)[nH]c(=O)[nH]1,0.9
COc1ccc(Nc2cc(C(=O)NC3CCCC(C)C3C)c3ccccc3n2)cc1 (stereo not given),1.2
Cc1ccc(Nc2c(-c3cccc(Br)c3)nc3cc(C)ccn23)cc1,0.79
CCCn1cc(C2CC(=O)N(c3ccc(C)cc3)C2=O)c2ccccc21 (stereo not given),1
c1ccc(-c2nnc3ccc(N4CCC(c5ccccc5)C4)nn23)cc1 (stereo not given),0.9
Cc1ccc(S(=O)(=O)Nc2ccc3c(c2)ncn3C2CCCCC2)cc1,0.82
COc1ccc(CN(C)CCc2ccccn2)cc1OCc1ccccc1,0.72
COC(=O)c1ccc(C(=O)NCCc2c(C)[nH]c3ccc(OC)cc23)cc1,0.95
Oc1ccc(Nc2nc(-c3ccc(Cl)cc3)cs2)cc1,0.44*
COCCNC(=O)c1ccc2c(c1)N(Cc1ccc(Cl)cc1)CCS2,0.8
CCOC(=O)c1cnc2c(C)cc(Cl)cc2c1Nc1ccc2c(c1)OCCO2,0.86
O=C(C1c2ccccc2C(=O)N2CCc3ccccc3C12)N1CCN(c2cccc(Cl)c2)CC1 (stereo not given),0.93
CCCCn1c(=N)n(CCOc2ccc(OC)cc2)c2ccccc21,0.91
CCC(=O)N1CCc2cc(S(=O)(=O)NCc3ccccc3)ccc21,1.1
SMILES,CBX7 AlphaScr
CCOc1ccc(-n2c(C)nc3c(cnn3-c3ccccc3Cl)c2=O)cc1,0.85
Cc1ccc(Nc2c(-c3c[nH]c4ccccc34)nc3cnccn23)cc1,1.5
COc1ccc(-n2ccnc2SCC(=O)Nc2cccc(C)c2)cc1,0.61
COCc1nnc(NC(=O)c2ccc(S(=O)(=O)N3CCOCC3)cc2)o1,0.69
CCc1nnc(NC(=O)c2ccc(S(=O)(=O)N(CCC#N)CCC#N)cc2)o1,0.056*
Cn1c(CNc2cc(Cl)ccc2Cl)nc2ccccc21,1
COc1ccc2sc(N3C(=O)CC(Cc4cc(C)cc(C)c4)C3=O)nc2c1 (stereo not given),0.83
O=C(CN1C(=O)CSc2ccccc21)NCCN1CCOCC1,0.48*
O=C(CSCc1ccccc1)Nc1nnc(COc2ccc(Cl)cc2)s1,0.9
c1cnc(Nc2nc(-c3ccncc3)cs2)nc1,1.1
COc1ccc(Cl)cc1NC(=O)c1c(NCc2cccnc2)sc2c1CCC(C)C2 (stereo not given),0.7
Cc1ccc(Cc2nnc(NC(=O)c3cccs3)s2)cc1,0.97
CCN(CC)S(=O)(=O)c1ccc(-c2csc(Nc3ccc(C)cc3)n2)cc1,0.85
O=C(Nc1cccnc1)c1cc2ccccc2oc1=O,0.95
COc1cc(OC)c(NC(=O)Cn2nc(Cc3cccnc3)c3ccccc3c2=O)cc1Cl,1.1
Oc1ccc(Nc2nc(-c3ccccn3)cs2)cc1,0.0014*
O=C(CCc1cn(Cc2ccccc2)c2ccccc12)NCc1ccccc1Cl,0.49*
COC(=O)c1c[nH]n2c(NC3CCCCC3)c(-c3cccs3)nc12,0.52
CCOC(=O)c1cnc2cc(C(F)(F)F)ccc2c1N1CCN(c2ccccc2OC)CC1,0.86
Cc1ccc(S(=O)(=O)NCC(NC(c2ccccc2)c2ccccc2)c2ccccc2)cc1 (stereo not given),0.84
CC(=O)Nc1nc(C)c(-c2csc(Nc3ccc(Br)cc3)n2)s1,0.96
CCOc1ccccc1Nc1nc(-c2ccccn2)cs1,0.6
